Results reported in PubChem BioAssay AID493030 (The Scripps Research Institute Molecular Screening Center, 2011).
Among all 2,300 compounds or so, about 1,500 (65%) were called active.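 How the source made its calls: active means mean inhibition over three repeats above a set limit taken from the earlier primary screen (cut at about 30% in these data); inactive means the rest.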 So high a share suggests a set chosen from earlier hits. These entries were drawn from the full list.

Each compound was assayed against Platelet-activating factor acetylhydrolase 2, cytoplasmic (Homo sapiens) (UniProt Q99487) (assay: PAFAH2 enzyme inhibitors, confirmation, biochemical, fluorescence polarization, human (AID 493030;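 further: inhibitor blocks binding of rhodamine activity probe so polarization falls; 0% = enzyme with DMSO and 100% = wells lacking PAFAH2 protein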)). Conditions: recombinant PAFAH2, FP-rhodamine activity probe, at 3.39 µM, hits give high values.

inhibition, active:
COc1cc(/C=C/C(=O)OCC(=O)Nc2cccc(Oc3ccccc3)c2)ccc1O 61.8%
CCS(=O)(=O)c1ccc(O)c(NC(=O)COc2ccc(Cl)cc2)c1 60.8%
COc1ccc(/C=C/C(=O)OCC(=O)NCc2cccs2)cc1OC 56.9%
Cc1ccc2c(c1)C1CN(C)CCC1N2C(=O)c1ccccc1NS(=O)(=O)c1ccc(F)cc1C (configuration not stated) 34.1%
N#Cc1cccc(NC(=O)COC(=O)c2ccccc2C(=O)c2ccc(Cl)c([N+](=O)[O-])c2)c1 34.2%
O=C(COC(=O)c1cccs1)Nc1ccccc1Cl 55.6%
COc1ccc(/C=C/C(=O)OCC(=O)NC2CCCCCC2)cc1OC 79.4%
CC(C)CNC(=O)COC(=O)/C=C/c1ccco1 70.3%
COc1ccc(C(=O)OCC(=O)NCCCc2ccccc2)cc1OC 53.5%
CCC(C)C(NC(=O)C1CCC(=O)N1C(=O)OCc1ccccc1)C(=O)NC(C(=O)N1CCCC1C(N)=O)C(C)CC (configuration not stated) 40.4%
COc1ccc(/C=C/C(=O)OCC(=O)Nc2cccc(Oc3ccccc3)c2)c(OC)c1 34.4%
Cc1cc(C(=O)OCC(=O)Nc2ccccc2Cl)c(C)o1 31.5%
C=CCOc1ccc(/C=C/C(=O)OCC(=O)NC(C)c2ccc(F)cc2)cc1 (configuration not stated) 32.5%
COc1ccc(S(=O)(=O)N2CCOCC2)cc1NC(=O)Cc1coc2cc(C)ccc12 46.8%
O=C(COC(=O)/C=C/c1ccc(OC(F)F)cc1)NC1CCCCC1 62.1%
CN(C)S(=O)(=O)c1cccc(NC(=O)COC(=O)/C=C/c2cccs2)c1 58.5%
Cc1cccc(C(=O)OCC(=O)Nc2ccc(F)cc2)c1 81.4%
O=C(COC(=O)c1cccnc1Cl)NC12CC3CC(CC(C3)C1)C2 74.8%
Cc1ccc(C(=O)OCC(=O)Nc2ccc(Cl)cn2)cc1S(=O)(=O)N1CCOCC1 54.4%
Cc1cc(C)cc(NC(=O)COC(=O)c2cc(C)oc2C)c1 61.5%
COc1ccc(C(=O)OCC(=O)c2ccc(Cl)s2)c(OC)c1OC 73.5%
Cc1ccc(-c2nc3c(cnn3-c3ccccc3)c(=O)o2)cc1 44%
O=C(COC(=O)c1cccs1)NCc1cccs1 45.9%
O=C(COC(=O)C12CC3CC(CC(O)(C3)C1)C2)NC12CC3CC(CC(C3)C1)C2 77.7%
CC(C)c1ccc(NC(=O)COC(=O)c2ccc(CN3CCCC3=O)cc2)cc1 66.8%
CCOc1ncccc1C(=O)OCC(=O)Nc1cccc(S(=O)(=O)N2CCCCCC2)c1 57.6%
O=C(COC(=O)c1ccco1)Nc1ccc(Cl)cn1 33.1%
NC(=O)Nc1ccc(C(=O)OCC(=O)NC2CCCc3ccccc32)cc1 (configuration not stated) 67.4%
O=c1oc(-c2ccccc2NS(=O)(=O)c2ccc(Cl)cc2)nc2ccccc12 76.7%
COc1cc(NC(=O)COC(=O)c2ccc([N+](=O)[O-])s2)cc(OC)c1OC 35.9%
CC(C)COC(=O)n1c(=O)oc2ccc(S(=O)(=O)N3CCCCC3)cc21 69.2%
O=c1oc(-c2ccco2)nc2sc3c(c12)CCCCC3 34.2%
COc1ccc(S(=O)(=O)N2CCOCC2)cc1NC(=O)CC1CC2CCC1C2 (configuration not stated) 60.8%
Cc1ccc(S(=O)(=O)N(C)C)cc1NC(=O)COC(=O)/C=C/c1cccs1 51.7%
CCc1ccc(C(=O)OCC(=O)NCC(F)(F)F)cc1 51.9%
O=c1oc(/C=C/c2ccccc2)nc2ccccc12 79.7%
CC(=O)Nc1ccc(C(=O)OCC(=O)Nc2ccc([N+](=O)[O-])cc2C(F)(F)F)cc1 34.5%
O=C(COC(=O)C1CCCCC1)Nc1ccc([N+](=O)[O-])cc1 40.8%
O=C(Nc1nnc(SCc2c(Cl)cccc2Cl)s1)c1cccc([N+](=O)[O-])c1 52%
O=C(COC(=O)c1ccccc1SCC(=O)NC1CCCCC1)NC1CCCCC1 73.7%
O=C(COC(=O)/C=C/c1cccc(Cl)c1)NCc1cccs1 35%
CCN(CC)c1ccc(C(=O)OCC(=O)c2ccco2)cc1 40.6%
O=C(COC(=O)c1ccc(F)cc1)Nc1ccc2c(c1)OCO2 72.8%
Cc1cc(C(=O)OCC(=O)Nc2ccc(F)c(F)c2)c(C)o1 74.4%
O=C(OCc1cn(-c2ccc(Cl)c(Cl)c2)nn1)c1ccccc1Cl 43.1%
Cc1cccc(/C=N/NC(=O)CNc2cccc3ccccc23)n1 30.5%
Oc1oc(-c2ccccc2Br)nc1/C=N/c1ccccn1 52.6%
Nc1ccc(C(=O)OCC(=O)NC2CCCc3ccccc32)cc1[N+](=O)[O-] (configuration not stated) 52.2%
O=C(Cc1ccc(S(=O)(=O)N2CCOCC2)s1)NCCOc1ccccc1F 30.5%
CCC(C)(C)c1ccc(Oc2ccc(NC(=O)COC(=O)C3=COCCO3)cc2)cc1 61.5%
COc1ccc(C(=O)OCC(=O)Nc2cccc(C(C)=O)c2)cc1OC 79%

inhibition, inactive:
COc1ccccc1CNC(=O)COC(=O)c1sc(C)nc1C 21%
O=C(COC(=O)/C=C/c1ccc(S(=O)(=O)N2CCCCCC2)cc1)NCc1ccccc1Cl 24.4%
N#Cc1ccccc1Sc1ccccc1C(=O)OCC(=O)NC1CCCCC1 21.3%
CCOC(=O)CCCN1CC(O)=C(c2nc3ccccc3s2)C1=N 28.1%
Cc1ccc(Cl)cc1NC(=O)COC(=O)C1CCCCC1 17.7%
Cc1ccc(/C=C/C(=O)OCC(=O)Nc2cccnc2Cl)cc1 23.7%
Oc1c(Cl)cc(Cl)c(Cl)c1Cc1c(O)c(Cl)cc(Cl)c1Cl 23.1%
O=C(COC(=O)c1ccccc1SCC(=O)N1CCCC1)Nc1ccccc1OC(F)F 25.9%
Cn1cccc1C(=O)OCC(=O)c1ccc(Br)s1 21%
CCn1c(/C=N/NC(=O)c2ccc(OC)cc2)nc2ccccc21 6.41%
COCCNC(=O)/C(C#N)=C/c1cccc(OCc2ccccc2)c1 12%
COc1ccccc1Nc1nc(N)nc(CSC(=S)N2CCOCC2)n1 26.7%
O=C(Nc1nnc(SCc2ccccc2Cl)s1)c1cccc([N+](=O)[O-])c1 22.6%
O=C(O)c1ccccc1N=N/C(=N/Nc1cc(S(=O)(=O)O)ccc1O)c1ccccc1 8.84%
COc1ccc(S(=O)(=O)N2CCOCC2)cc1NC(=O)Cc1c(F)cccc1Cl 24.1%
Cc1ccc(F)cc1S(=O)(=O)Nc1cccc(C(=O)N2CCCC(C(N)=O)C2)c1 (configuration not stated) 12.6%
O=C(COC(=O)c1n[nH]c2ccccc12)NCc1ccccc1 28.3%
CC(=O)Nc1ccc(NC(=O)COC(=O)c2ccccc2C(=O)c2ccccc2)cc1 18.4%
CS(=O)(=O)c1ccc(Cl)c(NC(=O)COC(=O)c2cccc(S(=O)(=O)N3CCCC3)c2)c1 21.3%
O=C(Nc1nnc(SCc2c(Cl)cccc2Cl)s1)C1CCCO1 (configuration not stated) 24%
Cc1cc(C(=O)NNC(=O)c2ccccc2O)c(C)o1 23.2%
